PubChem BioAssay (NCATS)
Records with an inconclusive call do not appear. Unmarked numbers belong to inactive results. The call rests on the fitted dose curve; in most records, active means well fitted curve in the direction sought with a large enough effect in the signal ratio (not every such curve was filed as active); inconclusive means small, poorly fitted or top-dose-only effect, or effect the other way, or a change in a side signal; inactive means no such curve, though single readings can be large or run the other way; the % refers to the signal ratio.

Target: Tyrosine-protein phosphatase non-receptor type substrate 1 (Homo sapiens) + Leukocyte surface antigen CD47 (Homo sapiens) (UniProt P78324+Q08722)
Assay: CD47-SIRPalpha protein protein interaction - HTRF assay qHTS validation (AID 1347058); further: 0% is about no effect
Details: TR-FRET HTRF CD47-His / biotin-SIRPalpha binding, ratio 665/615; series mostly up to 38.3 µM; activity change, negative = inhibition: at the top concentration
Description: SIRPalpha is a myeloid cell expressed immunomodulatory receptor that binds the tumor expressed immune checkpoint CD47. Therapeutic disruption of this interaction leads to immune-mediated tumor rejection. This assay was used to quantitate CD47-SIRPalpha binding biochemically and evaluate chemical libraries for novel CD47-SIRPalpha inhibitors. To recapitulate the biological interaction of CD47 and SIRPalpha, we designed expression constructs to produce their recombinant, soluble, extracellular interaction domains. CD47 was produced with an N-terminal 6His tag. SIRPalpha was produced with an N-terminal Avi-Tag for site-specific biotin incorporation. The CD47-SIRPalpha interaction was measured by TR-FRET using affinity tag linked reagents (anti-6His-Eu donor and streptavidin-XL665 acceptor). SIRPalpha without biotin incorporation was used as a positive control inhibitor.
SEQUENCE No. (e.g., 1, 2, 3, etc.); […] (e.g., Cells, Incubation, Reagent, etc.); VALUE and DESCRIPTION.
1a. Reagent. 3 uL CD47-His (12.5 nM) and Anti-His Eu Donor reagent (0.7 nM) added to respective wells in Assay buffer; white/solid bottom high base, med bind 1536-well plates (Greiner 789075)
1b. Reagent. 2 uL Assay buffer negative control for background fluorescence
2. Reagent. 23 nL library compounds (7-pt, 1:4 intraplate titration series) or DMSO control transferred by Pin Tool
3. Centrifuge. Centrifuge plate for 30 s at 1000 RPM
4. Incubation.#Incubate reagents at room temperature for 30 min, protected from light
5. Reagent. 2 uL SIRPalpha-biotin (100 nM) in Assay buffer
6. Incubation.#Incubate reagents at room temperature for 30 min, protected from light
7. Reagent. 1 uL SAV-XL665 (85 nM) acceptor reagent added to respective wells
8. Centrifuge. Centrifuge plate for 30 s at 1000 RPM
9. Incubation. Incubate reagents at room temperature for 30 min, protected from light
10. Detector. Measure Top TR-FRET on EnVision (Eu/APC filter set); calculate ratio Ch1/Ch2
1. Assay buffer composition.#Phosphate buffered saline (PBS; 10 mM Phosphate, 137 mM NaCl, and 2.7 mM KCl; pH 7.4), 0.05% IGEPAL CA-630
2. 23nL of […] library compounds (7 plates) or DMSO vehicle control transferred to 9 Greiner white/solid bottom high base, TC plates in 7 interplate 1:5 titrations (see Yasgar, A. et al. 2008) with Pintool. Two of the 9 plates are DMSO-only in compound field at beginning and end of compound library-treated plates.
10. Detector settings#Mirror = LANCE/DELFIA Dual Enh; Ex. Filter = UV2[TRF] 320; Em. Filter = APC 665; 2nd Em. Filter = Europium 615; Measurement h = 6.5; Ex. light (%) = 100; Delay = […]; Window t = 100 us; No. Seq. windows = 1; Time between flashes = 2000us; No. of flashes = 100; No. of flashes for 2nd detector = 100; Calculation: "Ratio Ch1/Ch2"

Tyrosine-protein phosphatase non-receptor type substrate 1 (Homo sapiens) + Leukocyte surface antigen CD47 (Homo sapiens), sequence (P78324 whole entry, looked up): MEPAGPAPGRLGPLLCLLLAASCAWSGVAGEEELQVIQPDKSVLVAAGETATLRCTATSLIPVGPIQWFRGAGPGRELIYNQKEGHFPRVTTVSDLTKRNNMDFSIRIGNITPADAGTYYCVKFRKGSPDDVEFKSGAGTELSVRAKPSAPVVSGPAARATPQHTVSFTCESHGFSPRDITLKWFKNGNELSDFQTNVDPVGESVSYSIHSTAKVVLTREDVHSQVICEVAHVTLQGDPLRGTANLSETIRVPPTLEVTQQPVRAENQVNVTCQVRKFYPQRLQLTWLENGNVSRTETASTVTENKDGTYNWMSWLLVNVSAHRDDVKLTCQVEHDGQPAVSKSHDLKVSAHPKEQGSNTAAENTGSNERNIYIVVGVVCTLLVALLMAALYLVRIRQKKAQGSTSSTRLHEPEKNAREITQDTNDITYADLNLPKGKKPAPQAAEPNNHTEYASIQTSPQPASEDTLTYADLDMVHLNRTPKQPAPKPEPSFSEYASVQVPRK
Tyrosine-protein phosphatase non-receptor type substrate 1 (Homo sapiens) + Leukocyte surface antigen CD47 (Homo sapiens), sequence (Q08722 whole entry, looked up): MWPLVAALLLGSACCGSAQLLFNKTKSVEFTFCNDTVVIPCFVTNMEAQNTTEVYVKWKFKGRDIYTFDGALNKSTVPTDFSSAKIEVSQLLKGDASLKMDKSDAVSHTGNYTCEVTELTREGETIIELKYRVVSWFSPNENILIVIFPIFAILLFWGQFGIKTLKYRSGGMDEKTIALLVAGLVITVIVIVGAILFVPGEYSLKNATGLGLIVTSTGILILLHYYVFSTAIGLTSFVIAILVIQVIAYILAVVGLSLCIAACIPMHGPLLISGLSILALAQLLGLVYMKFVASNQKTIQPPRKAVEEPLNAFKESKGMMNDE

SMILES | activity change, negative = inhibition
CCCC1O[C@@H]2C[C@H]3[C@@H]4CCC5=CC(=O)C=C[C@]5(C)[C@H]4[C@@H](O)C[C@]3(C)[C@]2(C(=O)CO)O1 (stereo not given in full) | 0.21%
CC1(C)CCC(NC(=O)[C@@H](N)CCC(=O)O)CC1 | 6.66%
CC(CCc1ccccc1)NCC(O)c1ccc(O)c(C(N)=O)c1 (stereo not given) | 2.96%
C[C@@H]1C(=O)NC2=Nc3cccc(Cl)c3CN21 | 0.109%
CNCCC=C1c2ccccc2CCc2ccccc21 | -1.82%
CNCCC(Oc1ccccc1C)c1ccccc1 (stereo not given) | -2.13%
CN1C2CCC1CC(OC(=O)c1c[nH]c3ccccc13)C2 (stereo not given) | -1.25%
O=C(O)c1cc2cc(Cc3cccnc3)ccc2o1 | -5.92%
Nc1cc(Cl)c(NC2=NCCN2)c(Cl)c1 | -1.53%
C[N+]1(CCCCC[N+]2(C)CCCC2)CCCC1 | 0.952%
COc1cc2c(cc1O)CC[C@@H]1[C@@H]2CC[C@]2(C)[C@@H](O)CC[C@@H]12 | -0.346%
CCCn1c(=O)[nH]c(=O)c2[nH]cnc21 | -0.999%
CC[C@H](C)C(=O)O[C@H]1CCC=C2C=C[C@H](C)[C@H](CC[C@@H]3C[C@@H](O)CC(=O)O3)[C@H]21 | 0.138%
Oc1ccc(O)cc1 | 14.3%
CC(=O)O[C@H]1C[C@@H]2CC[C@@H]3[C@H](CC[C@@]4(C)[C@H]3C[C@H]([N+]3(C)CCCCC3)[C@@H]4OC(C)=O)[C@@]2(C)C[C@@H]1[N+]1(C)CCCCC1 | -0.267%
C1CCc2nnnn2CC1 | -3.25%
N[C@H](CO)C(=O)O | -11.7%
CC(C)COC(=O)OCN1C(=O)CN(CCN2CC(=O)N(COC(=O)OCC(C)C)C(=O)C2)CC1=O | -1.32%
N[C@@H](Cc1cnc[nH]1)C(=O)O | -2.47%
O=C1CCC(c2ccc(-n3ccnc3)cc2)=NN1 | -1.85%
